Data as given in the supplement of paper PMC7156485.

Legend:
Conditions in all cases: concentration: 10 µM; 24 h
HCC1569 [1] = assay: cell number relative to DMSO (% of DMSO); higher = more cells (less growth inhibition / toxicity)
Method in brief: (§1)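 Treatment: HCC1569 and TDF cells, 800 per well in 384-well plates with RPMI and 10% FBS, were given compounds at 10 µM for 24 h at 37 °C, in triplicate. Readout: after 3.7% formaldehyde fixation, cells were stained with a rabbit anti-H1.0 antibody, an AlexaFluor 647 secondary and DAPI. Reported values are H1.0 nuclear intensity or cell number as percent of the plate control, taken as the median of replicates, with positional smoothing for HCC1569.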

TDF [2] = assay: as above
Method in brief: as §1

TDF [3] = assay: H1.0 immunofluorescence intensity relative to DMSO (% of DMSO); higher = stronger H1.0 induction, active = 120 or more
Method in brief: as §1

HCC1569 [4] = assay: H1.0 immunofluorescence intensity relative to DMSO (% of DMSO); higher = stronger H1.0 induction, active = 140 or more
Method in brief: as §1
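Wherever H1.0 immunofluorescence intensity relative to DMSO is given: TDF is a line of transformed human dermal fibroblasts of mesenchymal origin.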
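Wherever cell number relative to DMSO is given: TDF denotes transformed human dermal fibroblasts of mesenchymal origin.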

SMILES	cell number (HCC1569 [1])	cell number (TDF [2])	H1.0 immunofluorescence intensity (TDF [3])	H1.0 immunofluorescence intensity (HCC1569 [4])
N[C@@H](CC(=O)O)C(=O)O [L-Aspartic acid]	104	108	88.5 (inactive)	93.2 (inactive)
CCN(c1nc(N)c(C(=O)N=C(N)N)nc1Cl)C(C)C [5-(N-Ethyl-N-isopropyl)amiloride]	103	95	97.2 (inactive)	91 (inactive)
CCn1cc(C(=O)O)c(=O)c2cc(F)c(N3CCNC(C)C3)c(F)c21 (stereo not given) [Lomefloxacin]	101	90.9	95.3 (inactive)	100 (inactive)
O=c1cc(-c2cccc3c2Sc2ccccc2S3)oc(N2CCOCC2)c1	83.2	97.9	94.5 (inactive)	145 (active)
Cl.c1ccc2c(c1)CCCC2C1=NCCN1 (stereo not given) [Tetrahydrozoline hydrochloride]	101	98.1	89.8 (inactive)	98.3 (inactive)
O=[N+]([O-])c1ccc(-c2nc(-c3ccc(F)cc3)c(-c3ccncc3)[nH]2)cc1	89.9	101	84.2 (inactive)	139 (inactive)
Cc1ccc(-c2ncc(Cl)cc2-c2ccc(S(C)(=O)=O)cc2)cn1 [Etoricoxib]	106	97.1	101 (inactive)	92.2 (inactive)
CC(=O)N1CCN(C(=O)/C=C/c2ccc(Sc3ccccc3C(C)C)c([N+](=O)[O-])c2)CC1	82.5	86.4	103 (inactive)	123 (inactive)
CC(=O)Oc1ccccc1C(=O)Oc1ccc(CO[N+](=O)[O-])cc1 [4-[(nitrooxy)methyl]phenyl 2-(acetyloxy)benzoate]	50.1	66.5	110 (inactive)	143 (active)
CCc1c(CC(N)=O)c2cc(OCCCP(=O)(O)O)ccc2n1Cc1ccccc1	101	104	96 (inactive)	101 (inactive)
OCC1OC(O)C(Cl)C(O)C1O [2-Chloro-2-deoxy-D-glucose]	104	101	101 (inactive)	92 (inactive)
COc1ccc2ccc(=O)oc2c1CC=C(C)C [Osthole]	97.3	92.5	103 (inactive)	99.9 (inactive)
CC(NCCc1ccc(O)cc1)C(O)c1ccc(O)cc1.Cl (stereo not given) [Ritodrine hydrochloride]	107	113	101 (inactive)	91.5 (inactive)
Br.CN(C)CCCC1(c2ccc(F)cc2)OCc2cc(C#N)ccc21 (stereo not given) [Citalopram hydrobromide]	101	103	96 (inactive)	92.5 (inactive)
CCCCCC=CCC(O)C=CC=CC=CC(O)CCCC(=O)O [5(S),12(S)-DIHETE all trans]	101	106	93.5 (inactive)	95 (inactive)
COC1=C2CC(C)=c3c(C(C)=O)c(OC)c(O)c4c3c2c2c(cc(OC)c3c(OC)cc(O)c4c32)C(=O)C1=O [Hypocrellin B]	101	95	97.1 (inactive)	93.7 (inactive)
CC(N)(Cc1ccc(O)cc1)C(=O)O [L-alpha-Methyl-p-tyrosine]	107	111	92.6 (inactive)	90.6 (inactive)
C1CCC(C(CC2CCCCN2)C2CCCCC2)CC1.O=C(O)C=CC(=O)O (stereo not given)	19	5.25	273 (active)	117 (inactive)
N#CC(=Cc1ccc(O)c(O)c1)C(=O)OCC=Cc1ccccc1	91.9	105	90.5 (inactive)	115 (inactive)
COC(=O)C(Cc1ccc(OCCn2c(=O)sc3cc(C(=O)c4ccccc4)ccc32)cc1)C(=O)OC	102	91.8	93.3 (inactive)	105 (inactive)
Cn1c(=O)[nH]c2ncn(C)c2c1=O [1,7-Dimethylxanthine]	102	98.9	88 (inactive)	85.7 (inactive)
N#Cc1c(-c2ccccc2)no[n+]1[O-] [4-Phenyl-3-furoxancarbonitrile]	64.2	93.3	93.2 (inactive)	122 (inactive)
O=C1NC(=O)C(c2ccccc2)(c2ccccc2)N1 [5,5-Diphenylhydantoin]	99.8	108	89.2 (inactive)	100 (inactive)
CC=C1C2C=C(C)CC1(N)c1ccc(=O)[nH]c1C2 (single isomer, unassigned; (-)) [(-)-Huperazine]	98.2	100	98.9 (inactive)	84.1 (inactive)
CC(C)=CCCC(C)=CCCC(C)=CCCC(C)=CCCC(C)=CCCC(C)=CCCC(C)=CCCC(C)=CCCC(C)=CCO [Solanesol]	104	97.8	89.9 (inactive)	93.9 (inactive)
